# Screening data (PubChem)
# Sampled rows, rich in hits. Any-hit rate of the full collection: about 27%.
# sEH act: soluble epoxide hydrolase activators, primary screen, biochemical, human sEH; Bifunctional epoxide hydrolase 2 (Homo sapiens), P34913; purified human sEH enzymatic activity, activator screen; activation, % at 2 µM; 91,000 compounds, 0.04% hits; AID 717, 2007; in the data active means activation above about 37%
# CYP2C19 activ: human CYP2C19 activators, primary screen, biochemical, luminescence. Cytochrome P450 2C19 (Homo sapiens), P33261. recombinant CYP2C19, luciferin-H EGE luminescence; stronger effect = higher value; 0 = fully inhibited enzyme, 1 = untreated enzyme. activation factor at 5 µM. 96,000 tested, under 10 active. AID 1025, 2008;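 active means activation factor of at least 2 at 5 µM in the primary screen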;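 further: 0 = wells with 2.5 mM tranylcypromine and 1 = vehicle-only wells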
# Target sequence (P33261 whole entry, looked up): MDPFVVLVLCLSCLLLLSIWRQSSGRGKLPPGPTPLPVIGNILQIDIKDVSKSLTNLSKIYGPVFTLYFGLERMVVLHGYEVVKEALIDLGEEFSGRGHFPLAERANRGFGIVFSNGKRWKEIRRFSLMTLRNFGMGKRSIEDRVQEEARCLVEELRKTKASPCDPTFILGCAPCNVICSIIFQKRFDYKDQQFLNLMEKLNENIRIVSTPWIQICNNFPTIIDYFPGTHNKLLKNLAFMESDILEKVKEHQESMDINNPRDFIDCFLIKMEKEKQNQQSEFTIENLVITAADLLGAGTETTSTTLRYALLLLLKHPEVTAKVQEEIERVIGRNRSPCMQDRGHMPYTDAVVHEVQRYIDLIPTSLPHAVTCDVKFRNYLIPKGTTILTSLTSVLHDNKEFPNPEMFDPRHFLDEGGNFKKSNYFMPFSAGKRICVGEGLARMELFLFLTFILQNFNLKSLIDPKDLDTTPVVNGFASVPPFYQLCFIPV
# CYP2C19 inhib: blockers of cytochrome P450 2C19 activity – biochemical, luminescence, ADME assay, primary screen; CYP2C19 Supersomes, luciferin-H EGE luminescence, 30 min; P33261; inhibition, % at 5 µM; 96,000 compounds, 21% hits;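 active means CYP2C19 inhibition above a set limit at 5 µM in the primary screen, cut at about 50% in these data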;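 further: plate controls were negative control wells for no effect and 2.5 mM tranylcypromine positive control for full effect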
# CYP2C9 inh: blockers of cytochrome P450 2C9 activity – biochemical, luminescence, ADME assay, primary screen | P11712 | CYP2C9 Supersomes, luciferin-H conversion | inhibition, % at 5 µM | 96,000 compounds, 20% hits;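 active means blocking of liver enzyme CYP2C9 beyond about 50% at 5 µM, limit read from the data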
# CYP2C9 act: human CYP2C9 activators, primary screen, biochemical, luminescence; recombinant CYP2C9, luciferin-H conversion; stronger effect = higher value; factor 1 = untreated enzyme, 0 = blocked; activation factor at 5 µM; 96,000 compounds, 1.4% hits;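 active means activation factor of 2 or more for CYP2C9 at a 5 µM dose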;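 further: 0 = sulfaphenazole-blocked wells and 1 = vehicle-only wells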
# sEH inhibitor: soluble epoxide hydrolase inhibitors, primary screen, biochemical, human sEH; recombinant human sEH enzymatic activity assay; 91,000 compounds, 0.34% hits; AID 707, 2007; Bifunctional epoxide hydrolase 2 (Homo sapiens), P34913; inhibition, % at 2 µM; in the data active means inhibition above about 80%
# Active calls of the source: *; · = no result shown.
SMILES,sEH act,CYP2C19 activ,CYP2C19 inhib,CYP2C9 inh,CYP2C9 act,sEH inhibitor
O=C(O)c1cc2c(ccc3ccccc32)oc1=O,8,1.1,-6,-13,1.1,-10
COc1ccc(Oc2cn[nH]c2-c2ccc(O)cc2O)cc1,-2,0,100*,99*,0,3
CCOc1ccc2[nH]cc(C(=O)N3CCN(C4CCCCC4)CC3)c(=O)c2c1,11,·,·,·,·,-8
CCN(C(=O)COc1cc(=O)n(C)c2ccccc12)c1cccc(Cl)c1,0,0.3,69*,-57,1.6,-1
CCCCOC(=O)CSC1=C(C#N)C(c2ccccc2OC)C(C#N)C(=O)N1 (stereo not drawn),12,0.4,64*,55*,0.5,-11
CCOC(=O)c1ccc(NC(=O)N2CCN(c3ccccn3)CC2)cc1,-19,1,1,-17,1.2,21
COc1cccc2c(=O)n(CC(=O)N3CCN(c4ccccc4)CC3)ccc12,14,·,·,·,·,-15
CCNc1[nH]c(=O)n(C)c(=O)c1N=O,-4,1.2,-16,-8,1.1,5
[N-]=[N+]=CC(=O)c1ccnc(C(=O)C=[N+]=[N-])c1,·,1.1,-5,5,1,·
CNC(=O)COC(=O)c1ccccc1Oc1ccccc1,0,0.7,34,-3,1,2
CCOC(=O)C1CCCN(c2nnnn2-c2ccccc2)C1 (stereo not drawn),·,0.2,81*,39,0.6,·
O=C(O)c1ccc(-c2cccc(Cl)c2)o1,0,·,·,·,·,3
O=S(=O)(c1ccc(F)cc1)N1CCC(N2CCN(c3ccccc3)CC2)CC1,7,·,·,·,·,-6
Cc1cc(C(F)(F)F)nn1CC(=O)NCc1ccccc1,15,0.5,52*,-37,1.4,-13
Cc1cc(NC(=O)c2ccc(S(=O)(=O)Nc3ccccc3)cc2)no1,·,0.8,21,52*,0.5,·
COc1cc2c(cc1OC)C(c1cc3cc(OC)c(OC)cc3[nH]c1=O)N(C(=O)C1CC1)CC2 (stereo not drawn),7,0.7,25,61*,0.4,-7
CCOCCn1c(CN2CCC(Cc3ccccc3)CC2)nc2c1c(=O)n(C)c(=O)n2C,-8,0.8,22,24,0.8,8
N#Cc1cc2c(nc1SCc1ccccc1)CCCCC2,25,0.9,14,16,0.8,-21
O=S(=O)(c1cccc2cccnc12)N1CCN(c2ccccc2)CC1,-11,0,99*,-178,2.8*,10
CNC(=O)/C(=C\c1ccc([N+](=O)[O-])cc1)NC(C)=O,-11,1.1,-11,1,1,13
CC(C)(C)c1cc(C(F)(F)F)nc(SCCCNC(=O)c2ccco2)n1,0,0.1,92*,88*,0.1,0
O=C1CC(N2CCN(C/C=C/c3ccccc3)CC2)C(=O)N1CCc1ccccc1 (stereo not drawn),1,1,1,-1,1,1
CS(=O)(=O)Nc1ccccc1C(=O)Nc1cc(Cl)cc(Cl)c1,6,1,0,38,0.6,-4
Cc1ccc(C(=O)Nc2nc(=O)n(C(=O)C3CC3)s2)cc1,5,1.1,-6,79*,0.2,-3
Cc1ccc(C)c(SCc2noc(C(=O)NC(C)C)c2C(=O)O)c1,-5,0.9,8,72*,0.3,10
SMILES,sEH act,CYP2C19 activ,CYP2C19 inhib,CYP2C9 inh,CYP2C9 act,sEH inhibitor
CCOC(=O)c1c(C)[nH]c(C(=O)Cn2c(=O)c3c(ncn3CC)n(Cc3ccccc3)c2=O)c1C,5,·,·,·,·,-6
C=CCc1ccc(OCC(O)CN2CCCCC2)c(OC)c1 (stereo not drawn),-2,0.9,8,3,1,2
CC1CC(C)CN(S(=O)(=O)c2ccc(C(=O)Nc3sccc3C(N)=O)cc2)C1 (stereo not drawn),18,1.2,-19,29,0.7,-20
CSC1=NC2C(N1)N(C)C(=O)N2C (stereo not drawn),3,1.1,-12,-18,1.2,-9
C=CCn1c(COc2cccc3ccc(C)nc23)nnc1SCC(=O)OC,-5,0.5,47,-90,1.9,6
CCn1nnnc1-c1ccc(OC)c(S(=O)(=O)Nc2ccc(C(=O)OC)cc2)c1,-1,0.8,23,35,0.7,4
CN1CCN(c2ccc(C(=O)c3ccc(F)cc3)cc2)CC1,1,0.5,52*,6,0.9,-1
CS(=O)(=O)N1CCC(C(=O)c2cccc(Cl)c2)CC1,12,0.2,79*,33,0.7,-9
Cc1oc(C(=O)O)cc1COc1cccc2cccnc12,0,1,0,-16,1.2,1
CSCC[C@H](NC(=O)Nc1ccc(C)cc1C)C(=O)O,0,1.1,-11,-2,1,1
COc1ccc(-c2cn3c(C)c(C(=O)Nc4cccc(NC(C)=O)c4)sc3n2)cc1,3,0.4,59*,-8,1.1,-5
CN1CCC(OC(=O)c2cccc(Br)c2)CC1,1,0.8,20,37,0.6,-3
COc1ccc(OC)c(NC(=O)CN(c2ccc(C(C)C)cc2)S(=O)(=O)c2c(C)noc2C)c1,·,0.3,75*,94*,0.1,·
CCOC(=O)C1=C(C)NC(C)=C(C(=O)OCC)C1c1ccc(OC)cc1,8,0.3,70*,88*,0.1,-10
CC(=O)N1c2ccccc2C(C)(c2ccccc2)CC1(C)C (stereo not drawn),6,0.4,64*,54*,0.5,-3
CC1(C)CC(=O)C2=C(C1)OC1=C(C(=O)CC(C)(C)C1)C2c1ccccc1,4,1,3,-2,1,-10
Cc1onc(-c2ccccc2Cl)c1C(=O)Nc1cnn(Cc2ccccc2)c1,·,0.9,9,37,0.6,·
CCOc1ccc(OCC)c(NC(=O)Nc2ccc3c(c2)N(C)C(=O)CS3)c1,4,0.4,58*,37,0.6,-3
O=C(CN1CCN(c2ccc(F)cc2)CC1)N1CCOCC1,-8,0.7,28,17,0.8,8
Cc1cccc(C(=O)NC(=S)Nc2ccc(S(=O)(=O)N3CCN(C)CC3)cc2)c1,5,0.2,79*,71*,0.3,-3
CCOC(=O)C1=C(CSc2nc3ccccc3s2)NC(=O)NC1c1cccc([N+](=O)[O-])c1 (stereo not drawn),0,0.7,34,22,0.8,1
